Screening data (PubChem BioAssay)
In the library only some 11% were active in any assay of this set; here they are far more common.
Sfp PPTase inh – blocks B. subtilis Sfp PPTase activity. Potency, µM, inactives show largest response in the series, negative = inhibition, actives largely listed as inhibitors. Biochemical Sfp PPTase activity, qHTS. hit rate 3.5% among 310,000. Q9F4F7;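 further: the enzyme is Sfp with the accession as filed and its product quenches rhodamine fluorescence; potency means the concentration at half of the fitted maximal effect; 0% = enzyme reaction without inhibitor and -100% = no enzyme wells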
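Buffer: 50 mM Hepes-Na pH 7.6, 10 mM MgCl2, 0.01% Nonidet P-40, 0.01% BSA. Enzyme 15 nM, pre-exposed to compound 15 min; substrates then added and fluorescence change tracked over 30 min.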
Tau FP inhib – inhibitors of human tau fibril formation; K18 P301L tau heparin fibrillization, Alexa594 FP, 6 h; Potency, µM (titrated, usually from 57.7 µM), for inactives: top-dose activity, negative = inhibition, hits mostly inhibitors; P10636; AID 1468; hit rate 0.39% among 280,000; further: potency means the concentration at half of the fitted maximal effect; nearly all actives have a fitted effect of over 55% in size
Target sequence (P10636 561-689 P618L limits assumed): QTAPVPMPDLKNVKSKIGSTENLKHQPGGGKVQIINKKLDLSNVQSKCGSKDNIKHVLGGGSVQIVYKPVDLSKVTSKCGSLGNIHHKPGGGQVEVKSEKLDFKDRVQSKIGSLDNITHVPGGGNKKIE
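Human tau K18 […] P301L fragment, 15 uM unlabeled plus 0.24 uM Alexa 594-labeled tau (final), with compound and 20 uM heparin in 100 mM sodium acetate pH 7; 6 hr at 37 C, then Alexa 594 FP read.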
G9a inh – G9a (human) methyltransferase inhibition; Potency, µM (series often up to 102 µM), inactives show at the top dose activity, negative = inhibition, hits mostly inhibitors; AID 504332; G9a H3K9 monomethylation, AlphaScreen, 2 h; Q96KQ7; hit rate 8.8% among 350,000; further: potency means the concentration at half of the fitted maximal effect; nearly all actives have a fitted effect of over 75% in size
Target sequence (Q96KQ7 913-1193 limits assumed): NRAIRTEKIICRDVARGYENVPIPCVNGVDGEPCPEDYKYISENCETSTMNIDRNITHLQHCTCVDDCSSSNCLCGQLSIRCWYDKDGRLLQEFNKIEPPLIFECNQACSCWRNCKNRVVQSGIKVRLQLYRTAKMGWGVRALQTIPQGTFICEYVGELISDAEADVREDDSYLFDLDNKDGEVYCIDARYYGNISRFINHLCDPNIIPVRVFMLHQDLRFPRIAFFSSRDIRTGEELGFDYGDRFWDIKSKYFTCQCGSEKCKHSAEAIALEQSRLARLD
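Step 1: enzyme (final 20 nM) with compound, 15 min RT. Step 2: substrate peptide 500 nM and SAM 20 uM, 2 h RT. Step 3: anti-H3K9me1 antibody and AlphaScreen beads, 10 min, then plate read.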
Tau fluor counter – counter-screen for tau fibril formation inhibitors; hit rate 0.93% among 280,000; tau K18 P301L Alexa594 fluorescence, heparin fibrillization; Potency, µM (top dose mostly 57.7 µM), without a hit: at the top dose activity change, negative = decrease; further: potency means the concentration at half of the fitted maximal effect; nearly all actives have a fitted effect of over 55% in size
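Human K18 P301L tau (15 uM unlabeled plus 0.24 uM Alexa 594-labeled, final) in 100 mM sodium acetate pH 7 was mixed with compound and 20 uM heparin and incubated 6 hr at 37 C.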
Tau fibril ThT – inhibitors of human tau fibril formation, thioflavin T binding; P10636; recombinant tau K18 P301L (four-repeat tau fragment), heparin-induced fibrillization, ThT fluorescence; Potency, µM (titrated, usually from 57.4 µM), for the others: at the highest dose activity, negative = inhibition, usual class: inhibitors; hit rate 2.1% among 270,000; further: potency means the concentration at half of the fitted maximal effect; nearly all actives have a fitted effect of over 55% in size
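K18 P301L tau (15 uM + 0.24 uM Alexa 594-tagged), heparin 20 uM, NaOAc pH 7, 6 h 37 C; ThT 30 uM, 1 h RT, ex 450/em 510 nm.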
FBPA coupling cs – coupling enzyme interference in Giardia aldolase counter-screen; hit rate 0.67% among 290,000; coupling enzyme system counterscreen, AmpLite Red fluorescence; activity change, negative = inhibition, % at 58.2 µM, hits read low; in the data active means activity change below about -30%
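Compounds tested against the coupling enzymes alone at 57.5 uM final; readout was AmpLite Red fluorescence (525/598 nm) after 20 min at RT.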
Active calls of the source: *; ! = not active in a repeat; [ ] = dose if it differs, or a comment. Unless noted, the call rests on the fitted dose curve; in most records, active means well fitted curve in the direction sought with a large enough effect; inconclusive means small, poorly fitted or top-dose-only effect, or another doubt; inactive means no such curve, though single readings can be large; an effect the other way counts as inactive or inconclusive. Unless noted, on the % scale 0 is the no-effect control and ±100 the full control effect.

Results for CC(C)(C)c1cc(O)ccc1O ?
Sfp PPTase inh: 39.8µM*; G9a inh: 4.47µM*

What do the screens show for `Cc1ccc(N2C(=O)NC(=O)/C(=C\c3cccn3C(C)(C)C)C2=O)cc1`?
Sfp PPTase inh: 14.7%; Tau FP inhib: -1.8%; G9a inh: inconclusive; Tau fluor counter: -12.8%; Tau fibril ThT: inconclusive; FBPA coupling cs: -0.4

What do the screens show for `CN1C(=O)C(=Cc2ccc(N(C)C)c([N+](=O)[O-])c2)C(=O)N(C)C1=O`?
Sfp PPTase inh: 56.2µM*; Tau FP inhib: -9.8%; G9a inh: 116.9%[59 µM]; Tau fluor counter: -26.7%; Tau fibril ThT: inconclusive; FBPA coupling cs: -3.0

Results for CC(C)[C@@]1(NC(=O)[C@H]2CC3c4cccc5[nH]cc(c45)C[C@H]3N(C)C2)O[C@@]2(O)C3CCCN3C(=O)[C@@H](Cc3ccccc3)N2C1=O (some centres not stated) ?
Sfp PPTase inh: 79.4µM*!; Tau FP inhib: inconclusive; G9a inh: 12.6µM*!; Tau fluor counter: 2.51µM*[quencher]; Tau fibril ThT: inconclusive

How did CN1CCN(c2ncc3ncc(=O)n(C)c3n2)CC1 do in these assays?
Sfp PPTase inh: -9.0%; G9a inh: -3.1%[0.501 µM]; FBPA coupling cs: 2.0

What do the screens show for `COP(=S)(OC)Oc1nc(Cl)c(Cl)cc1Cl`?
Sfp PPTase inh: inconclusive; FBPA coupling cs: 4.1

What do the screens show for `CCC(C)C(=O)OC1C(O)C2C(CN3CC(C)CCC3[C@]2(C)O)C2C[C@]34O[C@@]5(O)C(OC(=O)C(C)(O)CC)CCC3(C)C5C(OC(C)=O)C(OC(C)=O)C4[C@@]21O` (some centres not stated)?
Sfp PPTase inh: 3.2%; Tau FP inhib: 1.8%; G9a inh: 0.5%[2.33 µM]; Tau fluor counter: 0.3%; Tau fibril ThT: 0.7%; FBPA coupling cs: 0.7

Results for O=[N+]([O-])c1cccnc1N1CCCNCC1 ?
Sfp PPTase inh: 10.2%; G9a inh: 44.7µM*; FBPA coupling cs: -0.4

How did N#Cc1ccc(CN2CC3(CCNCC3)C2)cc1 do in these assays?
Sfp PPTase inh: -18.9%; G9a inh: -3.6%[12.7 µM]; FBPA coupling cs: 0.6

Results for Clc1ccccc1N1CCN(Cc2ccc3c(c2)OCO3)CC1 ?
Sfp PPTase inh: -25.9%; G9a inh: -30.8%[12.7 µM]; FBPA coupling cs: 0.6

How did CCN1C[C@]2(C)CC[C@H](O)[C@@]34[C@@H]5C[C@@H]6[C@@H](OC)C[C@@](O)(C5[C@H]6O)[C@@H](C[C@@H]23)[C@@H]14 do in these assays?
Tau FP inhib: -3.0%; G9a inh: 15.0%[12.7 µM]; Tau fluor counter: -15.8%; Tau fibril ThT: -11.0%

What do the screens show for `C#CCN1C(C)=C(C(=O)CCO)[C@@H](c2cccc(-n3oo3)c2)C(C(=O)OC)=C1C`?
Sfp PPTase inh: -12.4%; Tau FP inhib: -2.5%; Tau fluor counter: -27.8%; Tau fibril ThT: -19.4%; FBPA coupling cs: -0.7

What do the screens show for `c1ccc(C(OC2CCCN(CCc3ccc4c(c3)OCO4)C2)c2ccccc2)cc1` (configuration not stated)?
Sfp PPTase inh: inconclusive; FBPA coupling cs: 0.8

Results for [O]=[Cd] ?
Sfp PPTase inh: 10.9%; G9a inh: 30.8%[59 µM]

Results for Cc1ccc(N2CCN(C(=O)C3CCC(CNS(=O)(=O)c4ccc(Br)s4)CC3)CC2C)cc1 (configuration not stated) ?
Tau FP inhib: 14.3%; G9a inh: -20.9%[59 µM]; Tau fluor counter: -6.0%; Tau fibril ThT: inconclusive

How did Fc1ccccc1N1CCN(Cc2c(F)cccc2F)CC1 do in these assays?
Sfp PPTase inh: inconclusive; Tau FP inhib: 6.3%; G9a inh: 1.41µM*; Tau fluor counter: -2.6%; Tau fibril ThT: -4.7%; FBPA coupling cs: 1.0

How did CC(Cc1cccc(C(F)(F)F)c1)NCCCc1ccccc1 (configuration not stated) do in these assays?
Sfp PPTase inh: -0.9%; Tau FP inhib: 1.3%; G9a inh: 16.3%[59 µM]; Tau fluor counter: -0.4%; Tau fibril ThT: 7.9%

What do the screens show for `CCC(Sc1ccccc1)C(=O)OC1CC2CCC(C1)N2C` (configuration not stated)?
Sfp PPTase inh: -25.6%; Tau FP inhib: 1.2%; G9a inh: -1.2%[59 µM]; Tau fluor counter: -3.5%; Tau fibril ThT: -4.0%

What do the screens show for `O=c1cc(-c2ccc(O)c(O)c2)oc2cc(O)cc(O)c12`?
Sfp PPTase inh: inconclusive; Tau FP inhib: 7.2%; G9a inh: 10µM*; Tau fluor counter: inconclusive; Tau fibril ThT: 12.6µM*; FBPA coupling cs: -3.3

How did CSc1ncc(/C=C2/C(=O)NC(=O)N(c3ccc(C)cc3)C2=O)cn1 do in these assays?
Sfp PPTase inh: 44.7µM*; Tau FP inhib: inconclusive; G9a inh: 10µM*; Tau fluor counter: -25.8%; Tau fibril ThT: inconclusive; FBPA coupling cs: 4.4

How did CC[N+](CC)(CC)CCOc1cccc(OCC[N+](CC)(CC)CC)c1OCC[N+](CC)(CC)CC do in these assays?
Sfp PPTase inh: inconclusive; Tau FP inhib: -8.3%; G9a inh: 5.32µM*!; Tau fluor counter: -6.3%; Tau fibril ThT: -2.0%; FBPA coupling cs: -0.6

What do the screens show for `Cc1ccccc1-n1c(O)c(C=Nc2ccc(N(C)C)cc2)c(=O)[nH]c1=O`?
Sfp PPTase inh: -28.6%; Tau FP inhib: inconclusive; G9a inh: inconclusive; Tau fluor counter: inconclusive; Tau fibril ThT: 28.2µM*; FBPA coupling cs: -3.2

Results for COc1cc(CN2CCc3nc(N4CCN(c5ccccn5)CC4)ncc3C2)cc(OC)c1OC ?
Tau FP inhib: -0.3%; G9a inh: inconclusive; Tau fluor counter: -3.6%; Tau fibril ThT: inconclusive

How did CC(=O)c1ccc(OC(C)C)c(Cc2c(O)[nH]c(=S)[nH]c2=O)c1 do in these assays?
Sfp PPTase inh: 22.4µM*; Tau FP inhib: inconclusive; Tau fluor counter: -19.6%; Tau fibril ThT: inconclusive; FBPA coupling cs: 2.3

How did O=C(O)C1Sc2[nH]c(=O)sc2C2c3cc(Cl)ccc3OC(=O)C12 (configuration not stated) do in these assays?
Sfp PPTase inh: 50.1µM*; Tau FP inhib: -14.5%; G9a inh: 28.2µM*; Tau fluor counter: inconclusive; Tau fibril ThT: 22.4µM*; FBPA coupling cs: -3.8

Results for O=C(COc1ccccc1)N1CCN(C2CCCC2)CC1 ?
Sfp PPTase inh: -3.9%; Tau FP inhib: 2.6%; G9a inh: 10µM*; Tau fluor counter: 4.3%; Tau fibril ThT: 3.5%; FBPA coupling cs: -0.6

What do the screens show for `Cc1ccc(-c2nnc(Nc3ccc(Br)cc3)c3ccccc23)cc1S(=O)(=O)NCc1nc2ccccc2[nH]1`?
Tau FP inhib: inconclusive; G9a inh: 5.2%[59 µM]; Tau fluor counter: inconclusive; Tau fibril ThT: 10.6%

What do the screens show for `C[N+]1(C)CCN(c2ccccc2)CC1`?
Sfp PPTase inh: 19.4%; Tau FP inhib: -8.5%; G9a inh: 8.44µM*!; Tau fluor counter: -11.8%; Tau fibril ThT: -6.9%; FBPA coupling cs: 0.0
